This is a sample that favours compounds with a hit; in the whole collection about 14% have one here.
LASV entry inh: qHTS for Inhibitors of binding or entry into cells for Lassa Virus; Lassa virus pseudotype entry inhibition, cell reporter; Potency, µM (highest dose often 37.9 µM), for the others: at the highest dose activity change, negative = inhibition, hits mostly inhibitors; 300,000 tested, 1.2% active; calls by dose curve; tested in HEK293 cells; note: potency is the fitted concentration of half-maximal effect; nearly all actives have a fitted effect of over 50% in size
Pf growth 48h: Primary qHTS for delayed death inhibitors of the malarial parasite plastid, 48 hour incubation. AID 504832, 2011. Potency, µM (series often up to 28.7 µM), without a hit: top-dose activity change, negative = inhibition, hits mostly inhibitors. 310,000 tested, 5.9% active. P. falciparum luciferase growth in erythrocytes, 48 h; note: potency is the fitted concentration of half-maximal effect
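Parasite viability was followed by luminescence of a genomically integrated firefly luciferase. Cultures held 0.1% parasitemia at 2% hematocrit (final), incubated under 5% CO2 at 37 C.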
MARV entry inh: qHTS for inhibitors of binding or entry into cells for Marburg Virus. Marburg virus pseudotyped entry inhibition, cell reporter. Potency, µM (series often up to 37.8 µM), without a hit: at the highest dose activity change, negative = inhibition, usual class: inhibitors. 300,000 tested, 1.8% active; calls by dose curve; tested in HEK293 cells; note: potency is the fitted concentration of half-maximal effect
Pf growth 96h: Primary qHTS for delayed death inhibitors of the malarial parasite plastid, 96 hour incubation; 320,000 tested, 6.9% active; Potency, µM (top dose mostly 28.7 µM), for the others: top-dose activity change, negative = inhibition, actives largely listed as inhibitors; P. falciparum luciferase reporter growth, 96 h; note: potency is the fitted concentration of half-maximal effect
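Parasite growth measured via integrated firefly luciferase reporter in P. falciparum. Infected erythrocytes at 2% hematocrit, 0.05% parasitemia final were treated 96 hours at 37 C under 5% CO2, and luminescence was read.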
HCV inhibitor: qHTS Assay for Inhibitors of Hepatitis C Virus (HCV) | 340,000 tested, 3.4% active | Potency, µM (doses to about 41.8 µM), inactives show at the top dose activity change, negative = inhibition, hits mostly inhibitors | Huh7.5.1 HCVcc-Cre infection, luciferase reporter, 44 h; note: potency is the fitted concentration of half-maximal effect
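HCVcc-Cre virus at an moi near 0.5 was added right after compound to cells cultured 4 h from seeding (1,000 cells/well). Luciferase activity was determined 44 h later, 15 min after substrate addition at RT.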
HCMV inh: qHTS Assay for inhibitors of the human cytomegalovirus (HCMV); HFF cells, HCMV-luciferase reporter, 72 h; active compounds read low; activity change, negative = inhibition, % at 57.5 µM; 410,000 tested, 4.5% active; in the data active = activity change below about -60%; inconclusive = no clear call, values can overlap the other calls; inactive = above about -39%
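HFF cells seeded 16 h at 37C, treated with compounds, infected with luciferase-reporter HCMV at MOI 1 PFU/cell; luciferase read at 72 h post infection, normalized to buffer-only and Salinomycin controls.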
* = called active by the depositor; ? = inconclusive; / = no result shown; [ ] = remark or other dose. Unless noted, calls come from the whole dose curve; as a rule, active = well fitted inhibition curve with a large enough effect; inconclusive = small, poorly fitted or top-dose-only effect, or another doubt; inactive = no such curve, though single readings can be large or run the other way. % is set by controls: 0 for no effect and ±100 for the full control effect.

SMILES	LASV entry inh	Pf growth 48h	MARV entry inh	Pf growth 96h	HCV inhibitor	HCMV inh
CCN=c1scc(-c2ccc(F)cc2)n1/N=C/c1ccccn1	?	139%	?	-68%	-12%	-88*
CC(Sc1nc2ccccc2[nH]1)C(=O)O (stereo not drawn)	0%	/	?	-23%	-1%	-14
O=C(Nc1nnc(Cc2ccccc2)s1)c1ccccc1	5%[46.1 µM]	85%	?	?	3%	89
COc1ccccc1CNC(=O)c1cnc2sccn2c1=O	/	2%	/	-12%	10µM*	14
CC(NC(=O)c1ccc(NC2=NC3CS(=O)(=O)CC3S2)cc1)c1ccccc1 (stereo not drawn)	/	10%	/	?	9%	-3
COC(=O)c1ccc(NC(=O)Nc2ccc(F)cc2F)cc1	16%[46.1 µM]	246%	?	8%	11µM*	14
CCCCc1ccc(NC(=S)NCc2cccnc2)cc1	-1%	0%	-24%	12%	?	-77*
COc1ccc(NC(=S)Nc2ccc(OCc3ccccc3)cc2)c(OC)c1	-10%	0%	?	-23%	?	-76*
COC(=O)c1ccc(CSC2=NCCS2)cc1	?	144%	6%	47%	10%	-39
Cc1ccc(NC(=O)CSc2nnc(NC(=O)NC3CCCCC3)s2)cc1	-13%[46.1 µM]	/	/	/	/	94
CC1=CC(C)[C@@H]2COC(c3ccc(O)cc3)[C@H]1C2C (stereo partly drawn)	/	?	/	9.3µM*	-6%	-36
Cc1cc(-c2ccc(Br)cc2)n[nH]1	25%[46.1 µM]	118%	?	73%	?	-39
Cc1ccccc1Cn1c(Oc2ccccc2F)nc2c1c(=O)n(C)c(=O)n2C	-6%[46.1 µM]	/	/	/	/	8
C=CCN(CC=C)C(=S)NC(=O)c1ccc(-c2ccccc2)cc1	-30%	/	?	7.4µM*	?	-31
COc1ccc(-c2cc(=O)oc3c(C)c(OC(=O)c4cccs4)ccc23)cc1	?	22%	?	11%	-1%	-26
Cc1cccc(NC(=O)c2c(C)cc(C)nc2SCC(=O)c2ccccc2)c1	6%[46.1 µM]	/	?	/	/	6
CCN(CCCC(=O)c1ccc(F)cc1)CCc1ccccc1	?	-23%	3.5µM*	?	19%	-9
Cc1ccc2c(c1C)NC(=O)CC2c1ccc(Cl)cc1Cl (stereo not drawn)	0%[46.1 µM]	/	-21%[46.1 µM]	/	/	-14
O=C(NCCC1=CCCCC1)c1cc(COc2ccc(F)cc2Cl)on1	/	4%	/	?	?	-20
CCOC1=C2[C@@H](CN(S(=O)(=O)c3ccc(C)cc3)[C@H]2c2cccc3ccccc23)[C@H]2C(=O)N(CC)C(=O)[C@H]2C1	/	/	/	/	/	-6
CCN1C(=O)[C@@H]2Cc3c([nH]c4ccccc34)C(c3cc(OC)c(OC)c(OC)c3)N2C1=S (stereo partly drawn)	/	?	/	?	?	49
COc1cccc(/C=N/NC(=O)CSc2cccc3cccnc23)c1	/	-20%	/	?	?	-92*
O=C(c1cc(COc2ccc(F)cc2F)on1)N1CCCC(c2ccccc2)C1 (stereo not drawn)	7.1µM*	8%	?	0%	?	-63*
COCCCNC(=O)CSc1nc(-c2cccc(F)c2)[nH]c1-c1ccccc1	0%[46.1 µM]	/	-1%[46.1 µM]	/	/	-28
CCCCSCc1[nH]c(=O)[nH]c1C(=O)CCCCC(=O)OCC	?	-15%	-4%[46.1 µM]	-23%	15%	107
SMILES	LASV entry inh	Pf growth 48h	MARV entry inh	Pf growth 96h	HCV inhibitor	HCMV inh
COc1ccccc1Oc1ccc(N/C=C/C(=O)c2ccc(C)o2)cc1	-23%[46.1 µM]	-7%[5.75 µM]	?	15%	22µM*	?
COc1cccc(OC)c1C(=O)NC(=S)Nc1ccc2c(c1)OCCO2	-24%	4.1µM*	-22%[46.1 µM]	?	-8%	?
COc1cc(OC)c2ccc(=O)oc2c1C(CCN1CCCC1)c1ccc2c(c1)OCO2 (stereo not drawn)	/	?	/	?	-8%	31
COc1ccc(-n2c(SCC(=O)NCc3ccc(C)cc3)nc3n[nH]c(C)c3c2=N)cc1	-29%[46.1 µM]	/	/	/	/	33
COc1cc(OC)c(NC(=O)Nc2c(C)n(C)n(-c3ccccc3)c2=O)cc1Cl	-7%[46.1 µM]	/	-14%[46.1 µM]	/	/	-10
CCc1ccc(C2c3c(oc4ccc(C)cc4c3=O)C(=O)N2c2nc(C)c(C)s2)cc1 (stereo not drawn)	21%[46.1 µM]	/	-2%[46.1 µM]	/	/	13
COc1cc(/C=N/c2oc(C)c(C)c2C#N)cc(Br)c1O	/	11%	/	-28%	12%	10
COc1cc(C)ccc1OCCSc1nc2ccc(NC(=O)c3ccccc3F)cc2s1	5%[46.1 µM]	/	?	/	/	-3
CS(=O)(=O)N(CC(=O)N1CCN(Cc2ccc3c(c2)OCO3)CC1)Cc1ccc(Cl)cc1	9.2µM*	/	0%	1.9µM*	13µM*	-84*
Cc1nc(Nc2ccc(Cl)c(Cl)c2)sc1C(=O)Nc1ccccc1	?	?	?	?	8.9µM*	-89*
Cc1ccc(C(=O)/C=C/c2ccc(F)cc2)o1	?	8%	?	?	-11%	?
CN(C1CCCCC1)S(=O)(=O)c1ccc(C(=O)Nc2sc3c(c2C(N)=O)CC(C)(C)NC3(C)C)cc1	?	-6%	-13%[46.1 µM]	?	-7%	?
O=C1CCCc2[nH]c3cccc(/C(=C/c4ccccc4)c4ccccc4)c3c21	/	-16%	/	12µM*	1%	-32
CCCCCCSc1ccc(-c2nc3cnccn3c2NC2CCCCC2)cc1	/	/	/	/	/	29
OCC[n+]1c2ccccc2nc2ccc(N3CCOCC3)cc21	4%	0.33µM*	-1%[14.2 µM]	0.26µM*	1%	-32
CCN(CC)c1cc(C)c2cc(NC(=O)c3ccc(OC)c(OC)c3)ccc2n1	?	/	?	/	/	-89*
COc1cccc2cc(C(=O)Oc3ccccc3)c(=O)oc12	/	6%	/	13µM*	7%	72
O=C(NC(Cc1c[nH]c2ccccc12)C(=O)O)c1cccc(S(=O)(=O)N2CCCCC2)c1 (stereo not drawn)	/	/	/	/	/	10
Cc1cccc(-c2nc(Nc3ccc(N4CCOCC4)cc3)c3ccccc3n2)c1	-21%	9.3µM*	?	?	?	5
CC1=C(C(=O)OCc2ccccc2)C(c2ccc(C)o2)C2=C(CCCC2=O)N1 (stereo not drawn)	?	12µM*	?	85%	?	-10
COC(=O)c1ccc(N2C(c3cc(OC)cc(OC)c3)=Cc3ccc(-c4cccnc4)cc3C2CC(=O)C2CC2)cc1 (stereo not drawn)	/	/	/	/	/	15
CCCCn1c(NCCN(C)C)nc2c1c(=O)[nH]c(=O)n2C	2%	24%	-9%	4.7µM*	18%	-8
CC(=O)c1cn(CC(=O)Nc2ccccc2)c2ccccc12	?	?	?	/	?	-73*
